From PubChem
Only some compounds are listed: those with a hit (about 3% of all), similar ones and a draw of the others.
PMP22 txn prim – modulates PMP22 transcription in S16 Schwann cells; S16 Pmp22-F2sN Schwann cells, FLuc/NLuc coincidence luminescence, 24 h; Potency, µM (doses to about 57.5 µM), most hits filed as inhibitors; 43,000 tested, 2% active; active = clear falling dose curves in both reporters; inconclusive = both reporters move, but less clearly or upward; inactive = either reporter flat; the % is the NLuc reporter signal
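qHTS, 1536-well. Cells seeded, compounds added by pin tool, 24 h 37C. Nano-Glo reagent 1 (lysis/FLuc), 10 min RT, read; Stop&Glo, 10 min RT, read NLuc.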
p53null 32C kill – selectivity test: cytotoxicity in p53 null cells, permissive temperature; 55,000 tested, 0.62% active; H1299-neo p53 null cells, ATP luminescence, 24 h, 32C; Potency, µM (top dose mostly 46.1 µM), usual class: cytotoxic; also: nearly all actives have a fitted effect of over 55% in size
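We seeded p53-null H1299-neo cells, incubated them overnight at 37C, and added compounds across a range up to 46 uM. After 24 hours at 32C, ATP reagent was applied for 20 min at room temperature and luminescence recorded.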
SKOV3 invasion – inhibitors of ovarian cancer cell adhesion and invasion in omental model; SKOV3ip1-GFP adhesion/invasion on 3D omental model, fluorescence; Potency, µM (top dose mostly 45.8 µM), hits mostly inhibitors; 46,000 tested, 0.1% active; AID 1963576; also: nearly all actives have a fitted effect of over 65% in size
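qHTS, 4-pt dose (0.36-46 umol/L); SKOV3ip1-GFP, 1,200 cells/well, no FBS; primary omental fibroblast/mesothelial co-culture 48 h pre-grown; 2 h RT + 16 h 37 C; PBS wash, 4% PFA; GFP count 488/509 nm.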
S16 viability – cytotoxicity in S16 Pmp22-F2sN Schwann cells; AID 1508642; S16 Pmp22-F2sN Schwann cells (luciferase reporters placed in the Pmp22 gene) viability, CellTiter-Glo, 24 h; Potency, µM (series often up to 57.5 µM), usual class: cytotoxic; 43,000 tested, 0.48% active; also: nearly all actives have a fitted effect of over 65% in size
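Rat S16 Schwann reporter line, 24 h treatment with library compounds delivered at 23 nL per well. Cell viability by CellTiter-Glo luminescence.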
p53null 39C kill – p53 null cell cytotoxicity, nonpermissive temperature; H1299 p53-null (neo) cells, 39C, ATPlite viability, 24 h; Potency, µM (doses to about 46.1 µM), actives largely listed as cytotoxic; 55,000 tested, 0.97% active; also: nearly all actives have a fitted effect of over 50% in size
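Cells seeded at 600/well, 37C overnight. Compound added (up to 46 uM), plates shifted to 39C for 24 hr. ATPlite added, luminescence read after 20 min at room temperature.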
mTORC1 inh – reduces mTORC1 signaling in Tsc2 and p53 null MEF cells; Tsc2-/- p53-/- MEF, phospho-rpS6 immunofluorescence/PI, 24 h; Potency, µM (titrated, usually from 38.3 µM), usual class: inhibitors; 44,000 tested, 0.78% active; also: nearly all actives have a fitted effect of over 50% in size
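Tsc2-/-, p53-/- MEFs (empty-vector stable line) in DMEM + 10% FBS were treated with compounds 24 h at 37 degree Celsius, fixed, and immunostained for phospho-rpS6 (Alexa-488) with propidium iodide counterstain. Laser-scanning cytometry gave % positive cells, normalized against 7.5 nM rapamycin and DMSO.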
Hits are given with their value; 0 = inactive; ? = inconclusive; - = not tested or not shown; [ ] = remark or other dose. Unless noted, calls follow the shape of the dose curve; as a rule, active = well fitted curve in the direction sought with a large enough effect; inconclusive = small, poorly fitted or top-dose-only effect, or another doubt; inactive = no such curve, though single readings can be large; an effect the other way counts as inactive or inconclusive.

SMILES	PMP22 txn prim	p53null 32C kill	SKOV3 invasion	S16 viability	p53null 39C kill	mTORC1 inh
C=CCN1C=CC(=C/C=C(/C#N)C(=O)OCC)C=C1	-	8.9µM	-	-	?	-
Cc1cccc(CCNC(=O)c2ccc3c(c2)nc2n3CCCCC2)c1	0	10µM	0	0	10µM	0
CCn1c(=O)cc(SCC(=O)Nc2ccc(C)c(F)c2)c2ccccc21	0	0	0	0	0	0
O=C(CSc1nnc(-c2ccccc2Cl)o1)Nc1ccc2c(c1)OCCO2	-	0	-	-	0	-
CNC(=O)c1ccc(NC(=O)c2nsc3ccccc23)cc1	0	6.3µM	0	0	5µM	0
CS(=O)(=O)c1oc(-c2ccc(F)cc2)nc1S(=O)(=O)c1ccc(Cl)cc1	4.5µM	?	0	5.6µM	?	?
NC(=O)C1CCN(C(=O)c2ccc(NC(=O)c3nsc4ccccc34)cc2)CC1	?	2.5µM	0	?	2.8µM	0
O=C(Nc1ccc(C(=O)N2CCN(c3ccc(F)cc3)CC2)cc1)c1nsc2ccccc12	0	0	0	?	0	0
CCc1ccccc1N(CC)C(=O)c1cc2c(s1)-c1ccccc1SC2	?	0	0	0	12.6µM	0
COc1ccc(OC)c(C2CC(=O)c3c([nH]c(C(=O)OCc4ccc(C)cc4)c3C)C2)c1 (stereo unspecified)	0	0	0	?	0	6.6µM
COc1cc(Nc2ncc3c(n2)-c2ccc(Cl)cc2C(c2c(F)cccc2OC)=NC3)ccc1C(=O)O	-	-	0	-	-	-
Cc1ccc(OCCSc2nc(-c3ccccc3C)nc3cc(=O)[nH]n23)cc1Cl	?	0	0	?	25µM	0
CCOc1ccccc1CNS(=O)(=O)c1cc(-c2onc(C)c2C)ccc1OC	?	0	0	?	0	0
Cc1csc(-c2nnc(Nc3ccc(Oc4ncccc4-c4ccnc(N)n4)cc3)c3ccccc23)c1	-	-	0	-	-	-
CCOc1ccc(-c2nc3c(C#N)c[nH]n3c2NC2CCCCC2)cc1	?	0	0	0	0	0
Cc1ccc(N(C)S(=O)(=O)c2ccc(-c3cnc(C4CC4)o3)cc2)cc1	14.1µM	0	0	?	?	0
CCOCc1cc(CN2CCN(c3ccccc3OC)CC2)c(O)c2ncccc12	?	0	0	3.2µM	1.3µM	?
CCN(CC)c1ccc(C(=O)NCc2ccc3c(c2)CCN3C(=O)c2ccc(F)cc2)cc1	7.3µM	0	0	?	0	0
Cc1nc(-c2cccc(NC(=O)Nc3ccc([N+](=O)[O-])cc3)c2)no1	?	0	0	28µM	0	?
COc1ccc(OC)c(-c2cc(C(=O)Nc3cnn(Cc4ccc(Cl)cc4Cl)c3)no2)c1	-	?	?	-	10µM	?
Cn1c(=O)c(Oc2ccc(F)cc2F)cc2cnc(NC3CCOCC3)nc21	-	-	0	-	-	-
CC(=O)c1ccc(NC(=O)c2nc(-c3ccccc3)n(-c3ccccc3)n2)cc1	?	0	0	0	?	0
CC(C)(C)[N+]([O-])=Cc1ccc(S(=O)(=O)O)cc1S(=O)(=O)O	-	-	0	-	-	-
COc1cc2nccc(Oc3ccc(NC(=O)Nc4cc(C)on4)c(Cl)c3)c2cc1OC	-	-	0	-	-	-
COCCOc1ccc2c(c1)ncn2-c1ccc2cccc(N3CCC(N)CC3)c2n1	-	-	0	-	-	-
SMILES	PMP22 txn prim	p53null 32C kill	SKOV3 invasion	S16 viability	p53null 39C kill	mTORC1 inh
COc1ccc(-c2cc(C(=O)Oc3ccc(C)c(C)c3)c3ccccc3n2)cc1	0	0	0	0	0	0
O=C(Nc1ccccc1C(F)(F)F)c1noc2c1CCCCC2	-	10µM	0	-	5µM	0
O=C(Nc1ccccc1F)c1nc(S(=O)(=O)Cc2ccccc2F)ncc1Cl	?	0	3.2µM	6.3µM	?	1.2µM
CCOc1ccccc1NC(=O)c1c(NCc2sccc2C)sc2c1CCC(C)C2 (stereo unspecified)	?	0	0	0	0	14.7µM
NC(=O)Nc1cc(-c2ccc(CN3CCOCC3)cc2)sc1C(N)=O	-	-	0	-	-	-
CC(C)S(=O)(=O)c1oc(-c2cccs2)nc1S(=O)(=O)c1ccc(F)cc1	1.7µM	?	?	3.2µM	0	0.58µM
CCCOCc1cc(CN2CCN(c3ccccc3OC)CC2)c(O)c2ncccc12	5.8µM	16µM	0	10µM	3.2µM	9.3µM
COc1c(OCCCN2CCOCC2)ccc2c3n(c(=NC(=O)c4cnc(N)nc4)nc12)CCN3	-	-	0	-	-	-
COc1cc2ncnc(Nc3ccc(F)c(Cl)c3)c2cc1NC(=O)C=CCN1CCCCC1	-	-	0	-	-	-
Cc1ccc2nc(/C(C#N)=C/c3ccc(-c4cccc(Cl)c4)o3)[nH]c2c1	?	0	0	0	?	0
CCCN(C(=O)c1cc2c(s1)-c1c(C)cccc1OC2)c1ccc(OCC)cc1	0	?	0	0	0	0
Cc1ccc(Cl)cc1N1CCN(CCNC(=O)Nc2ccc(Cl)cc2)CC1	?	?	?	?	20µM	0
O=C(CCCCCCC(=O)Nc1ccc([C@H]2O[C@@H](CSc3nc(-c4ccccc4)c(-c4ccccc4)o3)C[C@@H](c3ccc(CO)cc3)O2)cc1)NO	-	-	0	-	-	-
COC(=O)CN1C(=O)C(C)(C)c2cc(S(=O)(=O)Nc3ccc(Br)cc3F)ccc21	0	0	0	0	0	13µM
CN(C1CCc2c(c3ccccc3n2CC(=O)O)C1)S(=O)(=O)c1ccc(F)cc1 (stereo unspecified)	-	-	0	-	-	-
CC1CCCCN1CCNC(=O)c1ccc(Cn2c(SCc3ccccc3)nc3cccnc32)cc1 (stereo unspecified)	0	13µM	0	0	16µM	0
Cc1ccc2occ(CC(=O)Nc3ccc(S(N)(=O)=O)cc3)c2c1	0	0	0	0	0	0
Brc1ccc(Nc2c3c(nc4nncn24)CCC3)cc1	?	0	0	0	0	5.85µM
CCCS(=O)(=O)c1ncc(Cl)c(C(=O)N2CCN(c3ccc(OC)cc3)CC2)n1	6µM	?	0	5µM	0	?
C[C@@H]1CN(CC(=O)Nc2ccc3c(c2)Cc2cccc(-c4cc(=O)cc(N5CCOCC5)o4)c2S3)C[C@H](C)O1	-	-	0	-	-	-
CC(=O)Nc1ccc(S(=O)(=O)Nc2cccc(-c3ccc(N4CCC(C)CC4)nn3)c2)cc1	-	3.98µM	0	-	3.16µM	0
COC(=O)c1c(SCC(=O)Nc2cc(F)ccc2F)[nH]c2ccc(C)cc2c1=O	0	?	0	?	?	0
CN(Cc1ccccc1)C(=O)c1cccc(NC(=O)c2nsc3ccccc23)c1	?	?	0	0	14.1µM	0
O=C(Nc1noc2ccccc12)c1c(F)cccc1F	0	?	0	0	10µM	0
CCOc1ccc(-n2nc3ccc(NC(=O)c4ccc(-c5cccc(Cl)c5)o4)cc3n2)cc1	?	0	0	?	?	11.7µM
COc1cc(F)c(F)c(Nc2ccc(I)cc2F)c1NS(=O)(=O)C1(C[C@H](O)CO)CC1	-	-	0	-	-	-
